Compound activity (PubChem)
This is a sample that favours compounds with a hit; in the whole collection about 7.3% have one here.
FLuc modulator = qHTS profiling assay for firefly luciferase inhibitor/activator using purifed enzyme and Km concentrations of substrates (counterscreen for miR-21 project). Luciferin 4-monooxygenase (Photinus pyralis), P08659. purified FLuc, Km substrates, luminescence inhibition. Potency, µM (top dose mostly 57.5 µM), without a hit: at the highest dose activity change, negative = inhibition, hits mostly inhibitors. 360,000 tested, 6.9% active;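 further: plate controls were vehicle for no effect and reference inhibitor for full effect; nearly all actives have a fitted effect of over 55% in size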
Target sequence (P08659 whole entry, looked up): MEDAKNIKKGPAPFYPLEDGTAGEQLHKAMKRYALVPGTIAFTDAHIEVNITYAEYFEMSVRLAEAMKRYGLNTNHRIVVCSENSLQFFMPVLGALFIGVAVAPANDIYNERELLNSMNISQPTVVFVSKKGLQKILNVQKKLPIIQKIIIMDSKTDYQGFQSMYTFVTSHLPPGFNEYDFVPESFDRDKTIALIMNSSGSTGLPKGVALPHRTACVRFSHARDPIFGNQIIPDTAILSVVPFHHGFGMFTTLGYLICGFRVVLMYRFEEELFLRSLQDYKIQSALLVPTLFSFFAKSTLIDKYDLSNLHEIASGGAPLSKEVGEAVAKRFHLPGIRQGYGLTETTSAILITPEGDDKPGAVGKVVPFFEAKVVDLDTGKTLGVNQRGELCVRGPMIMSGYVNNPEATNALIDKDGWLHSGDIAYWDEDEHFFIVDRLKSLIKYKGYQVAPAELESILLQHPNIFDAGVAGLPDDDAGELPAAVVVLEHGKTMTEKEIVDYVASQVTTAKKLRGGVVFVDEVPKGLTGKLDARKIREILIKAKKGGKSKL
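Biochemical qHTS of compounds, final roughly 60 µM downward over six points, against 10 nM purified firefly luciferase using Km concentrations of substrates (10 uM D-luciferin, 10 uM ATP) in Tris acetate pH 7.5 buffer; luminescence output.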
SMN2 splice up = qHTS Assay for Enhancers of SMN2 Splice Variant Expression. 210,000 tested, 2.8% active. HEK293 SMN2-luciferase splicing reporter, luminescence, 30-36 h. Potency, µM (top dose mostly 46.1 µM), without a hit: at the top dose activity change, positive = activation, actives largely listed as activators. AID 1458, 2008; further: % of control where 0% means no effect; nearly all actives have a fitted effect of over 55% in size
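HEK293 cells carry an SMN2 […]–luciferase reporter in which exon 7 inclusion puts luciferase in frame. Cells were plated 10-12 h before compound addition, then incubated 30-36 h at 37C. ONE-Glo luminescence was read; sodium butyrate at 4.5 mM final served as control.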
Rab9 promoter act = qHTS Assay for Rab9 Promoter Activators | Huh7 Rab9 promoter-luciferase reporter, luminescence, 24 h | Potency, µM (titrated, usually from 9.22 µM), inactives show at the top dose activation, negative = inhibition, hits mostly activators | 320,000 tested, 2.8% active | AID 485297, 2010; further: % of control where 0% means no effect; nearly all actives have a fitted effect of over 60% in size
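Measured in stably transfected Huh7 cells bearing a Rab9 promoter–luciferase construct: 24 h compound treatment at 37 °C, followed by luminescence detection.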
NPC1 promoter act = qHTS Assay for NPC1 Promoter Activators; Huh7 NPC1 promoter luciferase reporter, 24 h; Potency, µM (highest dose often 9.22 µM), for the others: at the top dose activation, actives largely listed as activators; 320,000 tested, 2.4% active; further: % of control where 0% means no effect; nearly all actives have a fitted effect of over 60% in size
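Compounds in DMSO were transferred onto Huh7 NPC1-luciferase reporter cells pre-incubated 2 h; after 24 h at 37 °C, Amplite reagent was dispensed and luminescence recorded 10 min later.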
ELG1 genotox = qHTS screen for small molecules that induce genotoxicity in human embryonic kidney (HEK293T) cells expressing luciferase-tagged ELG1; HEK293T ELG1-luciferase reporter, luminescence, 16 h; Potency, µM (top dose mostly 46 µM), without a hit: top-dose activity change, positive = activation, usual class: activators; 330,000 tested, 1.3% active; further: % of control where 0% means no effect; nearly all actives have a fitted effect of over 60% in size
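Genotoxic stress is detected as increased luminescence from luciferase-tagged ELG1 in HEK293T cells, measured with ONE-Glo after a 16 hr treatment at 37 °C.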
Luc counter = Counterscreen for Luciferase (Kinase-Glo TM) Inhibition | 200,000 tested, 0.28% active | Potency, µM (series often up to 38.3 µM), without a hit: top-dose activity change, negative = inhibition, actives largely listed as inhibitors | Kinase-Glo luciferase, ATP luminescence, 8 min | Luciferin 4-monooxygenase (Photuris pensylvanica), Q27757; further: on the % scale 0 is the no-effect control and ±100 the full control effect; nearly all actives have a fitted effect of over 60% in size
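Inhibition of Kinase-Glo luciferase light generation was assessed at 10 uM ATP in pH 7.2 imidazole buffer, with luminescence measured after eight minutes at ambient temperature.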
Active calls of the source: *; u = inconclusive; x = not tested or not shown; [ ] = another dose, or the depositor's remark. The call rests on the fitted dose curve; in most records, active means well fitted curve in the direction sought with a large enough effect; inconclusive means small, poorly fitted or top-dose-only effect, or another doubt; inactive means no such curve, though single readings can be large; an effect the other way counts as inactive or inconclusive. Potency means the concentration at half of the fitted maximal effect.

SMILES	FLuc modulator	SMN2 splice up	Rab9 promoter act	NPC1 promoter act	ELG1 genotox	Luc counter
CC(Sc1nc2ccccc2c(=O)n1C)C(=O)Nc1ccc2c(c1)OCCO2 (stereo not drawn)	-19%	x	-25%	-15%	-3%	x
c1ccc(-c2csc(Nc3ccccn3)n2)cc1	1.3µM*	x	1.3µM*	2.2µM*	2.9µM*	x
O=C(NC1CCS(=O)(=O)C1)C1CCCCN1S(=O)(=O)c1ccc(Cl)cc1 (stereo not drawn)	3%	-5%	-5%	5%	0%	-1%
CN(C)/C=C/C(=O)/C=C/c1ccc(Cl)cc1Cl	12µM*	20µM*	1µM*	2.2µM*	u	-3%
Cc1cc(/C=C2\NC(=O)NC2=O)c(C)n1-c1cccnc1	15µM*	x	1%	22%	17%	x
COc1ccc(-c2ccc(SCC(=O)Nc3nnc(C)s3)nn2)cc1	1.3µM*	u	u	6%	8%	-12%
O=C(COc1ccccc1)Nc1ncn[nH]1	-13%	x	11%	13%	8%	x
CCCc1cc2c(=O)c(-c3ccc4c(c3)OCCO4)coc2cc1OS(C)(=O)=O	5.4µM*	u	3.2µM*	u	0%	5%
Cn1cc(CN2CCC(C(=O)N3CCCCC3)CC2)c(-c2ccccc2F)n1	-2%	x	1%	-8%	2%	2%
COc1ccc(-c2noc(CCC(=O)Nc3cccnc3)n2)cc1	u	x	-2%	-4%	4%	x
COc1cc(-c2cc(=O)c3ccccc3o2)ccc1O	u	u	u	21%	15µM*	-3%
CC(NC(=O)c1ccc(N(C)C)cc1)c1ccc(F)cc1 (stereo not drawn)	-11%	6%	2%	-4%	0%	0%
C=CCNC(=O)[C@H]1N2C(=O)c3ccccc3C2SC1(C)C (stereo partly drawn)	0%	x	3%	1%	2%	x
COC(=O)c1ccc2c(c1)N(Cc1ccc(Cl)cc1)C(=O)c1ccccc1S2	-8%	x	x	x	x	x
CCc1ccc(-c2cc3c(N4CCN(c5ccccc5)CC4)nccn3n2)cc1	19µM*	14µM*	x	x	x	x
Cc1cccc(NC2=NC(C)(C)N=C(N)N2)c1	1%	x	1%	-5%	-16%	-1%
Cc1ccc(N=Nc2c(C)[nH][nH]c2=O)c(C)c1	7.6µM*	16%	23%	3%	u	-3%
N#C/C(=C\c1ccc[nH]1)C(=O)NCC1CCCO1 (stereo not drawn)	-13%	x	20%	2%	4%	x
Fc1ccc(-c2nc(-c3cccs3)no2)cc1	1.3µM*	x	1.8µM*	2µM*	u	x
COc1ccc(C(=O)O/N=C(\N)c2ccc(Cl)cc2)cc1	2.4µM*	x	u	3.2µM*	u	x
CC(=O)NCCC(=O)Nc1nc2ccc(Oc3ccccc3)cc2s1	6.7µM*	x	0.89µM*	1.4µM*	3.7µM*	x
COc1ccccc1N=Cc1c(C)[nH]n(-c2ccc(C)cc2C)c1=O	0%	x	-4%	-1%	-4%	-3%
CCCN1C(=O)S/C(=C\c2ccc(N3CCOCC3)cc2C)C1=O	5.4µM*	4%	2.2µM*	2µM*	u	-2%
O=C1C2=C(C(=O)c3ccccc31)C1O[C@](c3ccsc3)(Cc3c1ccc1ccccc31)O2	u	x	0%[1.84 µM]	7%[1.84 µM]	x	x
COC(=O)c1sc2nc(CSc3nc4ccc(C)cc4[nH]3)[nH]c(=O)c2c1C	0%	-2%	-22%	-1%	0%	-2%
SMILES	FLuc modulator	SMN2 splice up	Rab9 promoter act	NPC1 promoter act	ELG1 genotox	Luc counter
Cc1ccc2nc(NC(=O)COc3ccc(F)cc3)sc2c1	2%	x	x	x	x	x
COc1ccccc1C(=O)Nc1nc2ccccc2[nH]1	0.019µM*	x	-44%	u	u	x
COc1ccc(/C=N/NC(=O)CN(C2=NS(=O)(=O)c3ccccc32)c2ccccc2)cc1	8%	-33%	-1%	-7%	-1%	6%
Cc1cc(/C=C(\C#N)C(=O)Nc2ccccc2)c(C)n1-c1ccc2c(c1)OCO2	11µM*	-14%	1%	6%	-4%	0%
O=C(NCc1cccs1)Nc1cccs1	u	2%	12%	11%	0%	-7%
CC(C)(C)c1ccc(S(=O)(=O)N2CCN(CC(O)COCC3CCCO3)CC2)cc1 (stereo not drawn)	1%	x	-1%	-4%	0%	x
Cn1c(CNc2ccc(Cl)cc2)nc2ccccc21	6.7µM*	7.1µM*	u	4.5µM*	4.6µM*	-6%
COc1ccc(-c2cc3ccc(O)cc3oc2=O)cc1	4.8µM*	x	3.2µM*	1.3µM*	8.2µM*	x
O=C(/C=C1\NCC2c3ccccc3CCN2C1=O)c1ccccc1 (stereo not drawn)	1.2µM*	2.8µM*	3.5µM*	4µM*	-2%	-10%
COc1ccccc1NC(=O)CSc1nc2ccccc2c(=O)n1CCNC(C)=O	-2%	21%	-4%	1%	3%	-2%
CSc1ccccc1NC(=O)c1cnc2scc(C)n2c1=O	u	u	22%	0%	18µM*	-4%
CC1CCN(C(=O)C2CCC(CNc3c(N4CCCCC4)c(=O)c3=O)CC2)CC1 (stereo not drawn)	1%	x	0%	-3%	-1%	x
CC(C)OC(=O)n1c(=S)oc2ccccc21	-8%	-29%	0%	12%	10%	-2%
Cc1c(NC(=O)c2ccc(Cl)cc2)cc(C(C)C)c(O)c1S(=O)(=O)c1ccccc1	u	16µM*	x	x	x	x
COc1cc(/C=C/c2ccccc2)oc(=O)c1	x	8.9µM*	x	x	x	x
CCOC(=O)C1CCN(C(=O)CCc2nc3sc4c(c3c(=O)[nH]2)CCCC4)CC1	5%	x	2%	-1%	1%	x
COc1cccc(/C=N/n2c(N)nc3ccccc32)c1OC	12µM*	u	u	u	5%	-2%
CC(=O)N[C@H](c1ccccc1)[C@@]1(C)C[C@@H]1[C@@H](C)C(=O)Nc1ccc2ccccc2c1	x	-20%	x	x	x	1%
CCCCN(C)CCCNC(=O)c1cc(-c2cccnc2)nc2ccccc12	1%	x	-2%	-3%	0%	x
Cc1occc1C(=O)N/N=C/c1ccc(N(C)C)cc1	1.2µM*	x	0.11µM*	0.32µM*	u	x
O=C(O)Cn1cc(/C=C2/SC(=O)N(CC(=O)N3CCCCCC3)C2=O)c2ccccc21	u	x	-2%	-2%	0%	x
CC1Cc2cc(S(=O)(=O)CCC(=O)NC3CCCCC3)ccc2N1C(=O)C1CC1 (stereo not drawn)	-1%	x	0%	13%	-4%	x
CC(=O)Cn1ncc(Br)c(Br)c1=O	8%	-108%	-43%	-41%	-21%	-3%
CC(C)CNC(=O)c1c(-c2ccccc2)c(-c2ccccc2)nn(C)c1=O	3%	5%	x	x	x	x
